# Results published in PubChem BioAssay (NCATS).
# Legend:
# Experiment in all cases: Confirmatory Screen for Target Class Profiling of Small Molecule Inhibitors of Methyltransferases (AID 1745852); on activity change, negative = inhibition: on the % scale 0 is the no-effect control and ±100 the full control effect
# [1] = target: Catechol O-methyltransferase (Homo sapiens) (UniProt P21964); details: MTase-Glo luminescence, SAH detection, recombinant enzyme; measured here: COMT max response; stronger effect = lower value
# [2] = target: Guanidinoacetate N-methyltransferase (Homo sapiens) (UniProt Q14353); details: MTase-Glo luminescence, SAH detection, recombinant enzyme; activity change, negative = inhibition: at 57.3 µM (top of the series) unless noted
# [3] = target: Nicotinamide N-methyltransferase (Homo sapiens) (UniProt P40261); details: MTase-Glo luminescence, SAH detection, recombinant enzyme; measured here: NNMT max response; stronger effect = lower value
# [4] = target: Phenylethanolamine N-methyltransferase (Homo sapiens) (UniProt P11086); details: MTase-Glo luminescence, SAH detection, recombinant enzyme; measured here: PNMT max response; stronger effect = lower value
# Chain of Phenylethanolamine N-methyltransferase (Homo sapiens) (P11086 whole entry, looked up): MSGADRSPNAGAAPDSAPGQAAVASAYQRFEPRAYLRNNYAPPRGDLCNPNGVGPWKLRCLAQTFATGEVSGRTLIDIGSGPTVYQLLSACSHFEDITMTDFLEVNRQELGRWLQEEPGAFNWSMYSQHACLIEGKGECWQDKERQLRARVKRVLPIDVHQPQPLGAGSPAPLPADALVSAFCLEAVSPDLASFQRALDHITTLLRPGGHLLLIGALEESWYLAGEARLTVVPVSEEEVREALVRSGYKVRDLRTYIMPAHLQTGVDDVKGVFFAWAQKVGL
# Chain of Nicotinamide N-methyltransferase (Homo sapiens) (P40261 whole entry, looked up): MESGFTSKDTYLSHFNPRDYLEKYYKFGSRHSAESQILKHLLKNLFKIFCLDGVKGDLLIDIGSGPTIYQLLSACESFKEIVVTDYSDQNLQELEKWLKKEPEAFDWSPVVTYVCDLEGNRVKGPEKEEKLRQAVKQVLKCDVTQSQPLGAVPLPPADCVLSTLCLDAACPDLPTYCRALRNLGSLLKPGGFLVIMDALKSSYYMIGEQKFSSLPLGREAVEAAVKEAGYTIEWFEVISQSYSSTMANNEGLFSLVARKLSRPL
# Chain of Catechol O-methyltransferase (Homo sapiens) (P21964 whole entry, looked up): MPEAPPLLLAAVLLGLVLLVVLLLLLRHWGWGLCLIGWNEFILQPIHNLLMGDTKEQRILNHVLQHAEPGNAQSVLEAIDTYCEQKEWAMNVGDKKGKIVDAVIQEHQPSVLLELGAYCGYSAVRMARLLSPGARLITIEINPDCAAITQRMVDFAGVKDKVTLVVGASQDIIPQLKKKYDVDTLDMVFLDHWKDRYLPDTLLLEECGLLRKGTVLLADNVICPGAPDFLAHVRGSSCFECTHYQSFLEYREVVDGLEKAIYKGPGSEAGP
Structure (SMILES),activity [1] [%],"activity change, negative = inhibition [2]",activity [3] [%],activity [4] [%]
C=C[C@H]1[C@H](O[C@@H]2O[C@H](CO)[C@@H](O)[C@H](OC(=O)/C=C/c3ccc(O)c(OC)c3)[C@H]2O)OC=C2C(=O)OCC[C@]21O,-63.6,-8.69% [at 29.8 µM],-4.35,-4.62
CC(C)=C1CC2C(CCC2(C)O)C(C)(O)CC1=O (stereo unspecified),-78.9,0%,3.19,3.52
COc1c(O)cc2c(c1O)C(=O)O[C@H](C)[C@H]2O,-42.1,0.552%,0.175,0.108
COc1ccc(CC(NC(C)=O)C(=O)O)cc1 (stereo unspecified),-71.7,0%,1.04,-0.971
COc1cc(/C=C/C(=O)O[C@H]2[C@@H]3C=CO[C@@H](O[C@@H]4O[C@H](CO)[C@@H](O)[C@H](O)[C@H]4O)[C@@H]3[C@@]3(CO)O[C@@H]23)ccc1O,-66.9,0% [at 29.8 µM],1.36,-3.15
C[C@]1(C2CCCC2)Cc2cc(OCC(=O)O)c(Cl)c(Cl)c2C1=O,-5.66,-6.29%,-48.2,-6.93
O=C(COCC(=O)N1CCN(C(c2ccccc2)c2ccccc2)CC1)Nc1ccc(Cl)cc1C(=O)O,-5.29,-4.07%,-44.4,-8.81
COc1c2c(c(C)c3c1C(=O)OC3)OC1(C)CC(O)C34OC(OC)(CC(O)C3(C)C1C2)OC4(C)C (stereo unspecified),-15,-2.68% [at 29.8 µM],-8.14,-5.39
CC1(C)CC[C@]2(C(=O)O[C@@H]3O[C@H](CO)[C@@H](O)[C@H](O)[C@H]3O)CC[C@]3(C)C(=CCC4[C@@]5(C)C[C@@H](O)[C@H](O)[C@@](C)(CO)C5[C@H](O)C[C@]43C)C2[C@@H]1O (stereo partly specified),-79.3,0% [at 19.1 µM],4,3.8
